Among the test systems are NCI-H23 lung; NCI-H226 lung; NCI-H322M lung; HOP-62 NSCLC; NCI-H460 lung; HOP-92 NSCLC; NCI-H522 lung; A549/ATCC NSCLC; 786-0 renal; COLO 205 colon; DU-145 prostate; K-562 leukemia; MALME-3M melanoma; MDA-MB-231 breast; SF-268 CNS; SF-295 CNS; SF-539 CNS; UACC-257 melanoma; M14 melanoma.
Holding throughout (experiment): NCI-60 one-dose screen, 48 h (100 = growth as untreated, 0 = no growth, -100 = all killed)
Conditions in all cases: 10 µM unless noted

About 83,000 compounds went through this panel and 20% of them were active in at least one assay; those are over-represented in the sample as a whole.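 Cells were grown in 96-well plates and exposed to the test compound at a single concentration for 48 hours; results are reported as percent growth, with values below 10 considered active.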 Values without a mark were called inactive. The source made the active and inactive calls.

In the case of `c1ccc(-c2nnc(Nc3ccc4c(c3)OCCO4)o2)c(NCc2ccncc2)c1`, the growth was 2.75% (active) in the test with NCI-H23 lung; -9.34% (active) with NCI-H226 lung; 40.4% with NCI-H322M lung; 25.3% in the test with HOP-62 NSCLC; 4.52% (active) in the test with NCI-H460 lung; 77.7% with HOP-92 NSCLC. For the same compound, the growth in the test with NCI-H522 lung was -34.5% (active); in the test with A549/ATCC NSCLC, 22.6%; in the test with 786-0 renal it was 17.1%; in the test with COLO 205 colon, -68.8% (active); in the test on DU-145 prostate, -22% (active); in the test with K-562 leukemia it was 12.1%. For the same compound, the growth in the test with MALME-3M melanoma is 53.6%; with MDA-MB-231 breast, 15.4%; with SF-268 CNS it was 14.3%; with SF-295 CNS, 3.68% (active); with SF-539 CNS it was -2.94% (active); in the test with UACC-257 melanoma it was 68.3%. In addition, the growth in the test on M14 melanoma was -17.8% (active).
Turning to `O=C(Nc1ccc(Cl)cc1)Nc1ccc(Cl)c(Cl)c1`, the growth in the test on NCI-H23 lung was -54.2% (active); with NCI-H226 lung, 16.3%; in the test on NCI-H322M lung, 23.7%; in the test on HOP-62 NSCLC, 40.8%; in the test on NCI-H460 lung, -9.05% (active); in the test on HOP-92 NSCLC, 4.68% (active). In addition, the growth in the test on NCI-H522 lung was 0.643% (active); with A549/ATCC NSCLC it was 12.6%; in the test on 786-0 renal, 39.1%; with COLO 205 colon, -2.8% (active); with DU-145 prostate, 10.7%; in the test with K-562 leukemia, 4.12% (active). The growth was -1.33% (active) in the test with MALME-3M melanoma; 37.6% in the test on MDA-MB-231 breast; 36.1% in the test on SF-268 CNS; -50.7% (active) with SF-295 CNS; -19.2% (active) with SF-539 CNS; 43% in the test on UACC-257 melanoma. Also, the growth with M14 melanoma was 22.8%.
For `CNC(=O)c1c(NC(=O)c2ccc(C(C)C)cc2)sc2c(CN(C)C)c(O)ccc12`, the growth in the test with NCI-H23 lung is 101%; in the test on NCI-H226 lung, 95.2%; with NCI-H322M lung it was 94.2%; in the test on HOP-62 NSCLC it was 98.9%; in the test on NCI-H460 lung, 38.7%; in the test with HOP-92 NSCLC, 64.7%. Moreover, the growth was 77.8% in the test on NCI-H522 lung; 115% in the test on A549/ATCC NSCLC; 83.9% with 786-0 renal; 97.6% with COLO 205 colon; 97.4% in the test on DU-145 prostate; -7.46% (active) in the test on K-562 leukemia. Also, the growth in the test with MALME-3M melanoma was 88.5%; in the test on MDA-MB-231 breast, 95%; in the test on SF-268 CNS it was 90.8%; in the test on SF-295 CNS it was 97.7%; in the test with SF-539 CNS, 97.3%; in the test with UACC-257 melanoma it was 110%. For the same compound, the growth with M14 melanoma was 86.8%.
`CCOC(=O)c1c(O)cc(-c2ccccc2)cc1-c1sc(N(C)Cc2ccccc2)nc1Cl`: the growth with NCI-H23 lung was 98.7%; in the test on NCI-H226 lung, 94%; in the test on NCI-H322M lung, 106%; in the test on HOP-62 NSCLC, 104%; with NCI-H460 lung, 102%; with HOP-92 NSCLC, 91.3%. For the same compound, the growth in the test on NCI-H522 lung was 86.4%; with A549/ATCC NSCLC it was 98.8%; in the test with 786-0 renal it was -97.1% (active); in the test with COLO 205 colon, 106%; in the test with DU-145 prostate it was 108%; in the test with K-562 leukemia, 93.4%. Besides, the growth is 100% in the test on MALME-3M melanoma; 103% in the test on MDA-MB-231 breast; 95.8% in the test on SF-268 CNS; 99.6% in the test on SF-295 CNS; 97% in the test with SF-539 CNS; 96.1% in the test with UACC-257 melanoma. Further, the growth with M14 melanoma was -85% (active).
On to `O=c1[nH]nc(-c2ccc(Br)cc2)cc1Cc1ccc(O)cc1`, for which the growth in the test with NCI-H23 lung is 98.5%; with NCI-H226 lung it was 85.6%; with NCI-H322M lung, 126%; in the test with HOP-62 NSCLC it was 109%; in the test on NCI-H460 lung, 103%; in the test with HOP-92 NSCLC it was 51.8%. Also, the growth with NCI-H522 lung is 89.5%; with A549/ATCC NSCLC, 56.7%; in the test on 786-0 renal, 103%; with COLO 205 colon it was 98.8%; in the test with DU-145 prostate it was 91.5%; with K-562 leukemia, 81.5%. For the same compound, the growth in the test on MALME-3M melanoma is 106%; with MDA-MB-231 breast it was 87.6%; in the test on SF-268 CNS, 89.8%; in the test on SF-295 CNS, 107%; with SF-539 CNS, 102%; with UACC-257 melanoma, 106%. For the same compound, the growth in the test on M14 melanoma was 107%.
On to `CC(=O)N1N=C(c2cccc(Nc3ccncc3)c2)CC1c1ccccc1` (stereo not drawn), for which the growth with NCI-H23 lung was 93.3%; with NCI-H226 lung, 95.3%; in the test on NCI-H322M lung, 93.3%; in the test with HOP-62 NSCLC, 92.5%; in the test on NCI-H460 lung, 95.1%; with HOP-92 NSCLC it was 55.9%. Besides, the growth in the test with NCI-H522 lung is 91.7%; in the test on A549/ATCC NSCLC, 85.2%; in the test with 786-0 renal it was 4.92% (active); with COLO 205 colon, 81.5%; with DU-145 prostate it was 99.5%; with K-562 leukemia, 11.8%. Besides, the growth is 76.7% with MALME-3M melanoma; 83.9% with MDA-MB-231 breast; 91% in the test with SF-268 CNS; 87.5% in the test with SF-295 CNS; 80.9% in the test with SF-539 CNS; 92.6% with UACC-257 melanoma. Also, the growth in the test on M14 melanoma was -76.2% (active).
On to `C[C@@H]1CN(Cc2ccc(/C=C/c3n[nH]c4ccc5nc(-c6cn[nH]c6C(F)(F)F)c6c(c5c34)CCCC6)cc2)C[C@H](C)O1`, for which the growth with NCI-H23 lung was 31.9%; with NCI-H226 lung, 45.3%; in the test on NCI-H322M lung, 45.1%; in the test with HOP-62 NSCLC, 36.7%; in the test on NCI-H460 lung, -4.09% (active); with HOP-92 NSCLC, 41.4%. Besides, the growth with NCI-H522 lung was 21%; with A549/ATCC NSCLC, 25.3%; with 786-0 renal, 26.6%; with COLO 205 colon it was 1.61% (active); in the test with DU-145 prostate it was 27.7%; with K-562 leukemia, 10.4%. The growth with MALME-3M melanoma was 41.2%; with MDA-MB-231 breast it was 12.9%; in the test with SF-268 CNS it was 36.5%; in the test with SF-295 CNS, 38.4%; in the test with SF-539 CNS it was 7.28% (active); with UACC-257 melanoma it was 75.5%. Further, the growth in the test on M14 melanoma was 18.9%.

For the origin of these results see PubChem BioAssay (NCI).
